PubChem BioAssay AID1979 (Broad Institute, 2009)
Hit rate of the full screen: of about 300,000 compounds, about 1,700 (0.57%) were called active. Another 2% or so got no clear call; they are omitted.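 Rule for the calls: active = growth inhibition above about 58% in most replicates (limit read from the data, passing the limit was not always enough); inconclusive = exactly half the replicates above a set limit; inactive = most replicates below a set limit.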 For the sample, actives were picked, then their nearest neighbours and some compounds at random.

Experiment: Candida growth reduction under fluconazole – CaCi-2 strain, Alamar Blue fluorescence, primary screen (AID 1979);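 note: all wells also contain fluconazole at 8 µg/ml as a sub-toxic cotreatment; 0% = median of DMSO wells and 100% = median of geldanamycin control wells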
Conditions: C. albicans CaCi-2 (fluconazole-resistant clinical isolate) + fluconazole, 48 h, hits give high values, concentration not given here

| Structure (SMILES) | growth inhibition |
| --- | --- |
| COc1cccc(C(=O)NNC(=O)c2ccccc2Br)c1 | 110% (active) |
| COc1ccc(N(C(=O)CNC(=O)c2ccco2)C(C(=O)NCC2CCCO2)c2ccccc2)cc1Cl (stereo not given) | 7.7% (inactive) |
| Cc1ccn2c(=O)nc(SCC(=O)NCc3ccc4c(c3)OCO4)nc2c1 | 1.59% (inactive) |
| NC(N)=N/N=C/c1ccc(OCc2ccc(Cl)cc2Cl)cc1 | 123% (active) |
| Cc1cccc(NS(=O)(=O)c2ccc(C(=O)NCC(C)(C)N3CCOCC3)cc2)c1C | -3.65% (inactive) |
| CC1CCC(NC(=O)CNC(=O)c2ccc3ccccc3c2)CC1 (stereo not given) | 4.42% (inactive) |
| CC(OC(=O)CCC(=O)c1ccccc1)C(=O)Nc1ccc(F)cc1 (stereo not given) | -2.1% (inactive) |
| COc1ccc(-c2nnc(SCC(=O)Nc3cccnc3Cl)n2C)cc1 | 6.53% (inactive) |
| Cc1c(CCC(=O)O)c(=O)oc2c(C)c(OCc3ccccc3Cl)ccc12 | 16.4% (inactive) |
| O=C(c1ccc(Cl)s1)N(Cc1nnc(-c2ccccc2Cl)o1)C1CC1 | -12.7% (inactive) |
| CC1CC2=C(CC1/C=N/NC(N)=S)C(C)(C)CCC2 (stereo not given) | 26.2% (inactive) |
| C[C@@H]1C[C@@H]2O[C@H]2/C=C\C=C\C(=O)Cc2c(Cl)c(O)cc(O)c2C(=O)O1 | 84.1% (active) |
| CCOC(=O)c1c(NC(=O)CN2C(=O)NC3(CCC(C)CC3)C2=O)sc(C)c1CC (stereo not given) | -6.28% (inactive) |
| CCOC(=O)C1=C(c2ccccc2)NC(=O)NC1c1cc(OCC)c(O)c([N+](=O)[O-])c1 (stereo not given) | 38% (inactive) |
| COc1cccc(/C=N/NC(=O)c2[nH]nc3c2CCc2ccccc2-3)c1O | 89.9% (active) |
| CCc1ccc2nc3sc(C(=O)Nc4nnc(CC)s4)c(N)c3cc2c1 | 44% (inactive) |
| COc1ccc2nc(N3CCN(C(=O)c4ccc([N+](=O)[O-])o4)CC3)sc2c1 | 13.6% (inactive) |
| CCOC(=O)C1=C(c2ccccc2)NC(=O)NC1c1cc(OC)c(OC)cc1OC (stereo not given) | 111% (active) |
| CC(C)NC(=S)N1CCN(C(c2ccccc2)c2ccccc2)CC1 | 11.5% (inactive) |
| O=c1c2ccccc2ncn1CCCCOc1ccccc1F | 0.805% (inactive) |
| CC(=O)c1cnc(SCCN2C(=O)c3ccccc3C2=O)nc1C | -3.43% (inactive) |
| COc1cnn(-c2ccc([N+](=O)[O-])cc2)c(=O)c1Cl | -11.1% (inactive) |
| O=C(NC(Cc1ccccc1)C(=O)N1CCCC(C(F)(F)F)C1)c1ccccc1 (stereo not given) | 1.33% (inactive) |

| Structure (SMILES) | growth inhibition |
| --- | --- |
| Cc1cccc(NC(=O)COC(=O)CCc2ccccc2)c1C | 0.193% (inactive) |
| Cc1ccc(NN=C2C(=O)OC(C)(C)OC2=O)c(C)c1 | -5.58% (inactive) |
| COc1ccc(-c2cc(C(=O)NC(Cc3c[nH]c4ccccc34)C(=O)O)c(C)o2)cc1OC (stereo not given) | -7.28% (inactive) |
| Cc1c(C(=O)Nc2ccccn2)oc2ccc(Br)cc12 | 27.1% (inactive) |
| O=C(NN1C(=O)C2C(C1=O)C1C=CC2C12CC2)c1ccccc1Cl (stereo not given) | 3.48% (inactive) |
| CN(CC(=O)Nc1cccc(F)c1)C(=O)C1=COCCO1 | -19.9% (inactive) |
| NNC(=O)C1CCCn2c1nc1sc3c(c1c2=O)CCCC3 (stereo not given) | 2.28% (inactive) |
| CCOC(=O)N1CCN(C(=O)c2ccc(S(=O)(=O)Nc3cccc(C(F)(F)F)c3)cc2)CC1 | -2.84% (inactive) |
| CC1CCCCN1S(=O)(=O)CCNC(=O)c1ccccc1 (stereo not given) | 0.685% (inactive) |
| CCOc1cc(N2CCOCC2)c(OCC)cc1NC(=O)COc1cccc(Cl)c1 | 18.5% (inactive) |
| Cc1ccc(NC(=O)c2sc3nc(N)c(C#N)cc3c2N)cc1 | 88.6% (active) |
| COC(=O)Cc1[nH]n(-c2nc3ccccc3s2)c(=O)c1C(C)=Nc1ccc(OC)cc1 | 5.2% (inactive) |
| Cc1cccc(NC(=O)CSC(N)=O)c1C | 91.9% (active) |
| COc1ccc(OC)c(Nc2nc(-c3ccc(O)c(O)c3)cs2)c1 | 97.8% (active) |
| CN(/C(=N/S(=O)(=O)c1cccs1)c1ccccc1)c1ccc(O)cc1 | 117% (active) |
| O=C(CC(c1ccccc1)c1cc(Cl)ccc1O)NCCN1CCOCC1 (stereo not given) | -8.66% (inactive) |
| COc1ccc(C(=O)NNC(=S)NC(=O)c2ccccc2)cc1 | 96.8% (active) |
| CCN(CC(=O)Nc1cccc(S(=O)(=O)N2CCCCC2)c1)Cc1ccccc1 | -0.00245% (inactive) |
| O=C(N/N=C/c1sc(N2CCCCC2)nc1-c1cccs1)c1cccnc1 | 94.5% (active) |
| COc1ccc(-c2cc(=O)oc3cc(OC(C)C(=O)NCC4CCC(C(=O)O)CC4)ccc23)cc1 (stereo not given) | -4.33% (inactive) |
| O=C(NCc1ccccc1)C1=C[C@@H](c2ccccc2)C[C@@H](OCCCCO)O1 | -5.03% (inactive) |
| COc1ccc(OC)c(NC(=O)c2ccc3c(c2)C(=O)N(c2ccc(OC(C)=O)cc2)C3=O)c1 | 0.417% (inactive) |
| CCOc1cc(C(=O)Nc2ccc(S(=O)(=O)Nc3cnc4ccccc4n3)cc2)cc(OCC)c1OCC | 19.7% (inactive) |

| Structure (SMILES) | growth inhibition |
| --- | --- |
| CSCCC(NS(=O)(=O)c1ccc(C)cc1)C(=O)NCCc1c[nH]c2ccccc12 (stereo not given) | -6.21% (inactive) |
| Cc1cccc(C(=O)N2CCc3c([nH]c4ccccc34)C2CC(C)C)n1 (stereo not given) | 12.9% (inactive) |
| CCOc1cc(/C=N/NC(=O)c2cccc(S(=O)(=O)N3CCOCC3)c2)ccc1OCC(=O)N(C)C | 3.22% (inactive) |
| Cc1nnc(N/N=C/C2CC=CCC2)[nH]c1=O (stereo not given) | -10.8% (inactive) |
| CCN(CC(=O)Nc1cc(Cl)ccc1C)C(=O)CSCc1ccc(C)cc1 | -5.77% (inactive) |
| Cc1ccc(SCc2c(C(=O)N/N=C/c3cccnc3)nnn2-c2nonc2N)cc1 | 19.8% (inactive) |
| CCOc1ccc(CCNC(=O)COC(=O)CCS(=O)(=O)c2ccc(C)cc2)cc1OCC | -6.92% (inactive) |
| COc1ccc(N(C(=O)c2ccc(C)cc2)S(=O)(=O)c2cccs2)cc1 | 4.35% (inactive) |
| CCc1nnc(NC(=O)CSc2nc(SC)ns2)s1 | 81.2% (active) |
| Cc1nnsc1C(=O)Nc1cccc(Cl)c1C | -1.12% (inactive) |
| Cc1ccc(NNC(=O)c2cccs2)cc1Cl | 94.7% (active) |
| CCOC(=O)c1[nH]ncc1CN1CCCC(C(=O)c2ccc(OC)cc2C)C1 (stereo not given) | -8.68% (inactive) |
| Cc1ccc(-n2c(SCC(=O)N3c4ccccc4Sc4ccccc43)nnc2-c2ccncc2)cc1 | -22.2% (inactive) |
| CCOc1cc(N2CCOCC2)c(OCC)cc1NC(=O)COc1cccc2cccnc12 | 101% (active) |
| COc1cccc(NC(=O)CN(C)C(=O)CSC(=S)N2CCCC2)c1 | -3.71% (inactive) |
| Nc1ccc(SCCN2C(=O)c3ccccc3C2=O)cc1 | 103% (active) |
| O=C(NNC(=O)c1ccc(Cl)cc1Cl)c1cccs1 | -3.73% (inactive) |
| COc1ccc(C(=O)NNC(=S)NC(=O)c2ccccc2[N+](=O)[O-])cc1 | 5.98% (inactive) |
| Cc1cccnc1NC(=O)Cn1c(=O)oc2ccccc21 | -0.441% (inactive) |
| CC(C)CN(C(=O)c1ccc2c(c1)OCO2)C1CCS(=O)(=O)C1 (stereo not given) | 3.11% (inactive) |
| CCOC(=O)c1c(C)[nH]c(C(=O)OCC(=O)N2CCCC2=O)c1C | -3.16% (inactive) |
| COC(=O)Cc1cc(=O)n(-c2nc3ccccc3s2)[nH]1 | 93.5% (active) |
| O=C(N/N=C/c1ccc(O)cc1)/C(=C/c1ccc([N+](=O)[O-])cc1)NC(=O)c1ccccc1 | 1.1% (inactive) |

| Structure (SMILES) | growth inhibition |
| --- | --- |
| CCOc1ccc(-c2cc(C(=O)N/N=C/c3ccc(O)cc3)c3ccccc3n2)cc1 | 10.7% (inactive) |
| Cc1nc2ccccn2c(=O)c1NC(=O)c1cccs1 | 0.647% (inactive) |
| COc1ccccc1N1CCN(C(=O)c2cc(=O)c3cc(C)cc(C)c3o2)CC1 | 4.61% (inactive) |
| COc1ccc(/C=N/Nc2ncnc3sc4c(c23)CCCC4)cc1O | 18.5% (inactive) |
| CC[n+]1cc(C)ccc1/C=C/c1ccc(N(C)C)cc1 | 79.2% (active) |
| O=C(Nc1ccccc1Cl)/C(Cl)=C(\Cl)S(=O)c1ccccc1 (stereo not given) | 81.7% (active) |
| CN(C(=O)COC(=O)CNC(=O)C12CC3CC(CC(C3)C1)C2)c1ccccc1 | -17.2% (inactive) |
| Cc1ccc(C(=O)NNC(=O)C(C)Oc2ccc3ccccc3c2)o1 (stereo not given) | -0.807% (inactive) |
| CCc1nnc(NC(=O)CCC(=O)O)s1 | -5.2% (inactive) |
| O=[N+]([O-])c1ccc(O)c(/C=N/Nc2ccccc2[N+](=O)[O-])c1 | -1.45% (inactive) |
| Cc1cc(C(=O)OC(C)C(=O)NC2CCCCC2C)c(C)o1 (stereo not given) | -4.31% (inactive) |
| COc1ccccc1-n1ccnc(SCC(=O)NC2CCCCC2)c1=O | -2.58% (inactive) |
| O=C1CCCN1C(=O)COc1ccc([N+](=O)[O-])cc1 | 4.3% (inactive) |
| CCOC(=O)c1c(-c2ccccc2)oc2cc(Br)c(O)c(C=O)c12 | 99.6% (active) |
| O=S(=O)(c1ccccc1)N1CCc2ccccc21 | -2.11% (inactive) |
| OCCCNc1nc(-c2ccccc2)c2cc(Cl)ccc2n1 | 14.2% (inactive) |
| Cc1ccc(NS(=O)(=O)c2ccc(N/N=C/c3ccccc3OCC(=O)O)c([N+](=O)[O-])c2)c(C)c1 | -7.09% (inactive) |
| COc1ccc(C2=NN(c3nc4ccccc4s3)C(=O)C2)cc1 | 94.5% (active) |
| Cc1ccc(CSCC(=O)N(C)CC(=O)Nc2cccc(F)c2)cc1 | -6.82% (inactive) |
| C=CCOc1ccc(/C=C/C(=O)OC(C)C(=O)Nc2ccc(NC(C)=O)cc2)cc1 (stereo not given) | -2.89% (inactive) |
| Cc1ccc(NNC(=O)c2c(F)cccc2Cl)cc1Cl | 3.83% (inactive) |
